# High-throughput results (PubChem)
# A selection: hits, their analogues and other compounds. The true share with any hit is near 27%.
# CYP2C19 activ = increases human CYP2C19 enzyme activity; P33261; recombinant CYP2C19, luciferin-H EGE luminescence; stronger effect = higher value; 0 = fully inhibited enzyme, 1 = untreated enzyme; activation factor at 5 µM; 96,000 tested, under 10 active; AID 1025;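 active means activation factor of at least 2 at 5 µM in the primary screen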;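 further: 0 = wells with 2.5 mM tranylcypromine and 1 = vehicle-only wells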
# Target sequence (P33261 whole entry, looked up): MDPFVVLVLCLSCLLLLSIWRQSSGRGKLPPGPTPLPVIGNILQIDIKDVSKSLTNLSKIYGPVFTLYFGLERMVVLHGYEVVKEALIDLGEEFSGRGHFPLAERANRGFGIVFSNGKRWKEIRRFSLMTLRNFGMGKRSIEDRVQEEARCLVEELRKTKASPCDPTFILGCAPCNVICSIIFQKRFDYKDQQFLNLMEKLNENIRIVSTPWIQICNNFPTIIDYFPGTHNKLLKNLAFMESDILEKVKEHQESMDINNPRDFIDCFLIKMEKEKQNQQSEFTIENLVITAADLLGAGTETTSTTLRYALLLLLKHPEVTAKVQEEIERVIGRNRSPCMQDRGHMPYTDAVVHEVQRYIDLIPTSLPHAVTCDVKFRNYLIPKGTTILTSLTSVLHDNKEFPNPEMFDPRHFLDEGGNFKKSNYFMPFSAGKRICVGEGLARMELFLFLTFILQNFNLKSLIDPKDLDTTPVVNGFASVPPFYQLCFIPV
# sEH activator = soluble epoxide hydrolase (human) activation | P34913 | AID 717 | activation, % at 2 µM | purified human sEH enzymatic activity, activator screen | 91,000 compounds, 0.04% hits; in the data active means activation above about 37%
# sEH inhibitor = inhibitors of human soluble epoxide hydrolase | P34913 | recombinant human sEH enzymatic activity assay | inhibition, % at 2 µM | 91,000 compounds, 0.34% hits; in the data active means inhibition above about 80%
# CYP2C9 act = activators of human CYP2C9 | activation factor at 5 µM | P11712 | 96,000 compounds, 1.4% hits | recombinant CYP2C9, luciferin-H conversion, luminescence; stronger effect = higher value; factor 1 = untreated enzyme, 0 = blocked;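 active means activation factor of 2 or more for CYP2C9 at a 5 µM dose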;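 further: 0 = sulfaphenazole-blocked wells and 1 = vehicle-only wells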
# CYP2C19 inh = inhibitors of human CYP2C19. CYP2C19 Supersomes, luciferin-H EGE luminescence, 30 min. inhibition, % at 5 µM. 96,000 compounds, 21% hits. P33261. AID 778;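 active means CYP2C19 inhibition above a set limit at 5 µM in the primary screen, cut at about 50% in these data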;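 further: plate controls were negative control wells for no effect and 2.5 mM tranylcypromine positive control for full effect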
# CYP2C9 inh = human CYP2C9 inhibition; 96,000 compounds, 20% hits; CYP2C9 Supersomes, luciferin-H conversion, luminescence; P11712; inhibition, % at 5 µM; AID 777;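 active means blocking of liver enzyme CYP2C9 beyond about 50% at 5 µM, limit read from the data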
# Active calls of the source: *; / = no result given.
SMILES,CYP2C19 activ,sEH activator,sEH inhibitor,CYP2C9 act,CYP2C19 inh,CYP2C9 inh
Cc1cc(NC(=O)CSc2nc3ccccc3[nH]2)no1,0.8,-10,14,1,18,-3
COc1ccc(-c2nnc(SCc3nnc(-c4ccccc4)o3)n2C)cc1OC,0.9,-10,8,0.8,14,20
Cc1ccc(OCC(O)CNC(=O)c2ccccc2C(=O)O)cc1 (stereo unspecified),1,14,-13,1,0,4
COC(=O)c1ccc(OCC(=O)c2ccc(O)cc2O)cc1,0.6,/,/,0.8,38,19
OC(c1ccc2c(c1)OCO2)c1nccc2ccccc12 (stereo unspecified),0,-2,1,1.7,95*,-74
COc1ccc(S(=O)(=O)Nc2ccc(S(=O)(=O)N3CCOCC3)cc2)cc1,0.4,/,/,0.1,60*,94*
COC(=O)Nc1ccc2c(c1)N(C(=O)CCN1CCN3CCCC3C1)c1ccccc1S2 (stereo unspecified),1,/,/,0.9,-3,10
Cc1ccc2c(NC(=O)C3CC3)c(C)ccc2n1,1.1,15,-18,1.1,-8,-14
Cc1ccc(Nc2ncnc3c2oc2ccccc23)cc1,0.5,-1,4,0.7,53*,32
N#Cc1c(NC(=O)CSc2nc(-c3ccco3)cc(C(F)(F)F)n2)sc2c1CCCC2,1,-10,10,0.8,1,24
COc1ccc(S(=O)(=O)NCCSCc2ccccc2C)cc1Br,0.2,-6,4,2*,81*,-98
CCN(CC)S(=O)(=O)c1ccc(NC(=O)CC(NC(C)=O)c2ccccc2)cc1 (stereo unspecified),0.5,17,-16,0.1,50,86*
O=C(NNC1=C(C(=O)C(F)(F)F)CCC1)c1cccc(O)c1,/,-19,21,/,/,/
CCOc1ccc(CC(=O)Nc2c(C(N)=O)oc3ccccc23)cc1OCC,/,-12,10,/,/,/
COc1ccc(C(=O)N2CCN(c3ccccn3)CC2)cc1,0.3,1,-3,0.8,67*,20
Cc1ccc(OCc2nc(C#N)c(N3CCN(Cc4ccccc4)CC3)o2)cc1,0.3,/,/,0.2,68*,84*
Cc1ccc(N(C(=O)c2cccs2)C2C=CS(=O)(=O)C2)cc1 (stereo unspecified),0.8,/,/,1,16,-3
COc1c(Br)cc(Br)cc1C(=O)O,1.2,15,-19,0.9,-17,6
Cc1ccc(C(=O)n2c3ccccc3c3ccccc32)cc1,0.9,13,-16,0.2,7,78*
COc1cc(OC)c(Cl)cc1N,0.8,/,/,0.8,24,22
CN(C)C(=O)c1cc(Cl)ccc1Sc1cc(Cl)ccc1Cl,0,14,-12,0.2,97*,84*
COC(=O)c1ccc(Sc2ccccc2NS(=O)(=O)c2ccc(NC(C)=O)cc2)nc1,0.4,-1,4,0.2,61*,80*
O=C(NCCc1ccccc1F)C1CCCN1S(=O)(=O)c1ccc2ccccc2c1 (stereo unspecified),/,-3,6,/,/,/
S=c1[nH]nc(-c2ccccc2)n1C1C=CCCC1 (stereo unspecified),0.3,/,/,1,68*,-4
C=CCn1c(SCC(=O)c2ccc(Br)cc2)nnc1C(CC(C)C)NC(=O)c1cccs1 (stereo unspecified),0.8,3,-2,1.1,18,-6
SMILES,CYP2C19 activ,sEH activator,sEH inhibitor,CYP2C9 act,CYP2C19 inh,CYP2C9 inh
Cc1cc(C)cc(NC(=O)CSc2nc3ccncc3[nH]2)c1,0.4,-6,4,0.2,63*,76*
CC(C)c1ccccc1NC(=O)c1cccc(NC(=O)c2ccccc2)c1,0.8,-24,21,0.3,22,69*
COc1ccc(C(=O)N=c2nc3ccccn3s2)cc1,0.4,/,/,0.7,65*,33
CC1CCc2nn(CC(=O)NCCN3CCCCC3C)cc2C1 (stereo unspecified),0.9,10,-10,1,10,-1
Clc1ccc(-c2n[nH]c3c2CCC3)cc1Cl,0.9,3,-2,0.6,13,38
CCCNC(=O)CSc1nnc(C)s1,0.8,-6,6,0.8,17,22
COCC(=O)N1CCN(c2ccc([N+](=O)[O-])cc2)CC1,0.7,1,-2,1,26,3
O=c1[nH]c2cc3c(cc2cc1CN(CC1CCCO1)S(=O)(=O)c1ccccc1)OCCO3 (stereo unspecified),0.9,/,/,0.7,9,25
CCOC(=O)C1CCN(S(=O)(=O)c2cccc(-c3cn4cc(Cl)ccc4n3)c2)CC1,0.2,8,-8,0.3,76*,67*
CCn1[nH]c(=O)c(=Nc2c(C)n(C)n(-c3ccccc3)c2=O)cc1-c1ccc(Cl)cc1,1,-20,22,0.6,4,41
Cc1c(=O)n(OCc2ccccc2)c2ccccc2[n+]1[O-],0.3,-2,4,0.9,69*,13
CCOC(=O)C1CCN(C(=O)c2cc(S(=O)(=O)N3CCOCC3)c(Cl)cc2Cl)CC1,0.8,-12,12,0.6,16,40
CC(=O)Nc1ccc(NS(=O)(=O)C(F)(F)F)cc1,0.9,5,-3,0.6,14,38
COc1cccc(C(O)CC(N)=O)c1 (stereo unspecified),1.1,10,-13,1,-8,-5
N#CCCCSC1=C(C#N)C(c2ccccc2Cl)CC(=O)N1 (stereo unspecified),0.1,/,/,0.7,88*,35
O=C(CCCc1ccccc1)Nc1cccnc1,0.3,-5,6,0.5,75*,50*
CCC1CCCCN1C(=O)CSc1nnc(-c2c[nH]c3ccccc23)o1 (stereo unspecified),0.1,6,-6,1.6,91*,-62
O=C(CSCc1cccc(CSCC(=O)Nc2ccccc2)n1)Nc1ccccc1,0.5,-6,4,0.4,53*,65*
CCOC(=O)c1c(C)oc2cc(Br)c(O)c(Br)c12,1,/,/,0.3,-2,67*
CN1C(=O)c2ccccc2C(C(=O)NCC2CCCO2)C1c1c[nH]c2ccccc12 (stereo unspecified),1.2,-2,0,1.2,-20,-22
